# Rows were chosen to be rich in hits. Some 1.1% of all compounds tested hit in one or more screens of this group.
# ERK EGF inh – blocks ERK signaling stimulated by EGF; HEK293-V1b, EGF-stimulated phospho-ERK AlphaScreen; AID 1454; 130,000 tested, 0.41% active; Potency, µM (doses to about 11.5 µM), without a hit: at the highest dose activity change, negative = inhibition, most hits filed as inhibitors;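 also: potency is read from the fitted curve at half-maximal effect; plate controls were stimulated vehicle wells for no effect and unstimulated vehicle basal for full effect; nearly all actives have a fitted effect of over 55% in size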
#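 Concentration-response of compounds against EGF-driven ERK phosphorylation in V1b-expressing HEK293 cells; 30 min preincubation, 5 min EGF, AlphaScreen detection; Normalized to DMSO basal and 25 nM EGF.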
# Luc counter – Kinase-Glo luciferase inhibition (counter-screen); Kinase-Glo luciferase, ATP luminescence, 8 min; Q27757; Potency, µM (top dose mostly 38.3 µM), for inactives: at the highest dose activity change, negative = inhibition, usual class: inhibitors; AID 1379; 200,000 tested, 0.28% active; also: potency is read from the fitted curve at half-maximal effect; % is scaled to controls: 0 for no effect and ±100 for the full control effect; nearly all actives have a fitted effect of over 60% in size
#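 Luminescence was the read-out, taken after 8-minute incubation at ambient temperature. Luciferase turned over luciferin with 10 uM ATP in imidazole pH 7.2 buffer containing KCl, MgCl2, Tween 20 and BSA.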
# IMPase Li inh – membrane-permeable IMPase blocker, potentiated with lithium | CHO-M1 cells, IP1 TR-FRET (IP-One), carbachol + lithium | Potency, µM (doses to about 59.4 µM), without a hit: at the highest dose activity, negative = IMPase inhibition, usual class: inhibitors | 210,000 tested, 0.35% active | AID 1457;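 also: IP1 builds up when IMPase is blocked and the TR-FRET signal falls; potency is read from the fitted curve at half-maximal effect; plate controls were basal vehicle for no effect and high inhibitor control for full effect; nearly all actives have a fitted effect of over 50% in size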
#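 Steps: plate 2000 CHO-M1 cells per well and culture 16–30 h; add compound and lithium; incubate 30 min, 37C; add d2-IP1 tracer and Eu cryptate anti-IP1 antibody in lysis buffer; read after 10 min at room temperature.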
# NPSR antag – antagonists of human neuropeptide S receptor cAMP signaling; Q6W5P4; CHO-NPSR cells, cAMP TR-FRET, antagonist mode; Potency, µM (series often up to 38.3 µM), inactives show at the highest dose activity change, negative = inhibition, hits mostly inhibitors; 220,000 tested, 1% active; also: potency is read from the fitted curve at half-maximal effect; % is scaled to controls: 0 for no effect and ±100 for the full control effect; nearly all actives have a fitted effect of over 50% in size
# Target sequence (Q6W5P4 whole entry, looked up): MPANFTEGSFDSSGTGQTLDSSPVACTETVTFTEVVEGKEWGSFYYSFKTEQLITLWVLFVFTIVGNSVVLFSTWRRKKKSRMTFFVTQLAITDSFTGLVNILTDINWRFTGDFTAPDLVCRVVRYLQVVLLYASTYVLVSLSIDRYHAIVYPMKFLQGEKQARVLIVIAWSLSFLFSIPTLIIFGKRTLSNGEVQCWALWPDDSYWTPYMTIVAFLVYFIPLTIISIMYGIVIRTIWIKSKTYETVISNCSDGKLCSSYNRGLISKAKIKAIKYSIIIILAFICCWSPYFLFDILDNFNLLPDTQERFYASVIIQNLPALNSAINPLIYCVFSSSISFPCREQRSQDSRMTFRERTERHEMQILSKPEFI
# pERK EGF inh – confirmation of ERK pathway inhibitors under EGF stimulation; shares compounds with ERK EGF inh; HEK293 EGF-stimulated ERK phosphorylation, AlphaScreen; Potency, µM (doses to about 57.5 µM), without a hit: top-dose activity change, negative = inhibition, actives largely listed as inhibitors; 60 tested, 60% active; AID 1725
# cRaf kinase inh – blocks human c-Raf kinase activity | 70 tested, under 10 active | shares compounds with ERK EGF inh | activity change, negative = inhibition, % at 76.9 µM | c-Raf kinase inhibition, homogeneous biochemical assay
# MEK inh – blocks human MEK1 kinase activity in ERK pathway follow-up | shares compounds with ERK EGF inh | homogeneous MEK kinase activity assay, ERK pathway | Potency, µM (highest dose often 76.9 µM), for the others: top-dose activity change, negative = inhibition, most hits filed as inhibitors | 70 tested, under 10 active | AID 1732
# The depositor's hits bear a star; ? = inconclusive; nt = not tested or not shown; ! = not confirmed by another sample; [ ] = another dose, or the depositor's remark. Calls follow the shape of the dose curve; as a rule, active = well fitted curve in the direction sought with a large enough effect; inconclusive = small, poorly fitted or top-dose-only effect, or another doubt; inactive = no such curve, though single readings can be large; an effect the other way counts as inactive or inconclusive.
SMILES,ERK EGF inh,Luc counter,IMPase Li inh,NPSR antag,others
CC(C)c1cc2c(c(O)c1O)[C@@]1(C(=O)O)CCCC(C)(C)[C@@H]1CC2,nt,0.8%[39.9 µM],23.9%,nt,
O=C(O)c1cccc2c1NC(c1cccc([N+](=O)[O-])c1)C1CC(Sc3ccccc3[N+](=O)[O-])C(Cl)C21 (stereo unspecified),0.4%,-6.1%,26.7%,10µM*,
C=CC(N)=O,nt,nt,2.7%,nt,
COC(=O)[C@]1(C)C[C@H]1[C@H](NP(=O)(c1ccccc1)c1ccccc1)c1ccccc1,2.8%,-1.2%,3.1%,12.6µM*,
C[C@@]12CC[C@H]3[C@H](CCC4=CC(=O)CC[C@H]43)[C@H]1CC[C@H]2OC1(O)C(=O)c2ccccc2C1=O,nt,-0.6%[7.66 µM],16.8%,nt,
O=c1c(C=Nc2cccnc2Cl)c(O)n(CCCCl)c(=O)n1C1CCCCC1,2.8%,3.6%,3.7%,10µM*,
Cn1c(=O)c2[nH]cnc2n(C)c1=O.[CH2-][C@H](Cc1cccc2cc(C(=O)O)c(=O)oc12)OC.[Hg].[OH-],nt,-0.7%[7.66 µM],2.8%,nt,
c1ccc(CCCN2CCN(CCOC(c3ccccc3)c3ccccc3)CC2)cc1,7.5%,-3.5%,34.1%,15.8µM*,
CN(C)NC(=O)CCC(=O)O,nt,nt,5.9%,nt,
O=C(O)c1ccc2c(c1)C1C(Cl)C(Sc3ccccc3[N+](=O)[O-])CC1C(c1cccc([N+](=O)[O-])c1)N2 (stereo unspecified),-2.2%,1.6%,7.3%,-45.5%,
C=C(C)CN1CC[C@]23c4c5ccc(O)c4O[C@H]2c2[nH]c4ccccc4c2C[C@@]3(O)C1C5,15.8µM*,nt,nt,-41.4%,
CCCCCc1nc2c(c(=O)c3ccccc3n2C)c(=O)n1C1CCCCCC1,?,-0.5%,-8.9%,10µM*,
CN(C)C(=O)Oc1ccc(OCc2nc3ccccc3[nH]2)cc1,5.0%,11.2µM*,7.5%,9.5%,
CC(C)c1nccn1Cc1ccc(Cl)cc1Cl,nt,-5.3%[7.66 µM],-1.0%,nt,
C[C@]12CC(=CO)C(=O)C[C@@H]1CC[C@@H]1[C@@H]2CC[C@@]2(C)[C@H]1CC[C@]2(C)O,?,nt,nt,6.31µM*,
CCCCCc1nc2ccccc2c(=O)n1-c1ccccc1[N+](=O)[O-],4.0%,0.5%,10.9%,-27.4%,
O=C1NC(=O)C(=Cc2ccccc2Oc2ccc(F)cc2)C(=O)N1,3.98µM*,-0.8%,-6.2%,-2.0%,pERK EGF inh=2.2%;cRaf kinase inh=-7.8;MEK inh=?
CN1C2CCC1/C(=C/c1ccccn1)C(=O)/C2=C\c1ccccn1,14.1µM*,-0.1%,18.9%,-19.9%,
O=C(O)c1cc[c]([Hg][S]c2ncnc3nc[nH]c23)cc1,nt,0.0%[7.66 µM],8.4%,nt,
O[C@H](CN1CC1)[C@@H](O)CN1CC1,nt,-4.6%[7.66 µM],2.1%,nt,
CC1=CC(=O)c2c(O)cccc2C1=O,5.62µM*!,-0.9%,33.1%,nt,pERK EGF inh=7.08µM*;cRaf kinase inh=?;MEK inh=?
Fc1ccc(C(OCCN2CCN(CCCc3ccccc3)CC2)c2ccc(F)cc2)cc1,?,-2.8%,17.7%,?,
Cc1nc2ccccc2cc1C[N+]12CN3CN(CN(C3)C1)C2,nt,0.5%[7.66 µM],-6.7%,nt,
C[C@]12CCC(=O)C=C1CC[C@@H]1[C@@H]2CC[C@@]2(C)[C@H]1CC[C@]2(C)O,3.0%[57.5 µM],3.8%[39.9 µM],2.3%,-34.1%,

# Compound activity: PubChem, National Center for Advancing Translational Sciences (NCATS)
